# High-throughput results from PubChem BioAssay.
# In the library only some 11% were active in any assay of this set; here they are far more common.
# HEK293 tox – Cytotoxic Profiling in HEK 293 Cell Line of Diverse Libraries Using Quantitative High-Throughput Screening | HEK 293 viability, ATP luminescence (CellTiter-Glo), 48-72 h | Potency, µM (top dose mostly 115 µM), hits mostly inhibitors | 94,000 tested, 6.6% active; further: nearly all actives have a fitted effect of over 60% in size
#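 Viability of HEK 293 cells, plated at 250 cells/well, was judged by cellular ATP after compound treatment for 48 or 72 hr. Luminescence was imaged 10 min after CellTiter-Glo addition at room temperature.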
# NPR1 antag – Natriuretic polypeptide receptor (hNpr1) antagonism - Primary qHTS; Atrial natriuretic peptide receptor 1 (Homo sapiens), P16066; HEK293 hNpr1 GloSensor cGMP, ANP-stimulated luminescence; Potency, µM (titrated, usually from 46.3 µM), actives largely listed as inhibitors; 76,000 tested, 1.6% active; AID 1347048, 2019; calls by dose curve; further: nearly all actives have a fitted effect of over 60% in size
#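 Compound pre-incubated 30 min at room temperature on GloSensor-loaded HEK293 cells stably carrying hNpr1 and the pGS-40F cGMP biosensor. Stimulation uses hNppA at 0.1 nM final; luminescence is taken at baseline and 20 min post-agonist.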
# 3T3 cytotox – Cytotoxic Profiling in NIH 3T3 Cell Line of Diverse Libraries Using Quantitative High-Throughput Screening; NIH 3T3 viability, CellTiter-Glo ATP luminescence, 48-72 h; Potency, µM (series often up to 96.7 µM), actives largely listed as inhibitors; 94,000 tested, 4.3% active; AID 1345082, 2018; further: nearly all actives have a fitted effect of over 55% in size
#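 Mouse fibroblast NIH 3T3 cells, 400 per well, received compound via pintool and were incubated for 48 or 72 hr prior to CellTiter-Glo ATP luminescence measurement.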
# FLuc inh – Firefly luciferase inhibition profiling of diverse chemical library using quantitative high-throughput screening; purified P. pyralis luciferase, luminescence, biochemical; Luciferin 4-monooxygenase (Photinus pyralis), P08659; Potency, µM (titrated, usually from 115 µM), hits mostly inhibitors; 76,000 tested, 2.5% active; further: nearly all actives have a fitted effect of over 65% in size
# Target sequence (P08659 whole entry, looked up): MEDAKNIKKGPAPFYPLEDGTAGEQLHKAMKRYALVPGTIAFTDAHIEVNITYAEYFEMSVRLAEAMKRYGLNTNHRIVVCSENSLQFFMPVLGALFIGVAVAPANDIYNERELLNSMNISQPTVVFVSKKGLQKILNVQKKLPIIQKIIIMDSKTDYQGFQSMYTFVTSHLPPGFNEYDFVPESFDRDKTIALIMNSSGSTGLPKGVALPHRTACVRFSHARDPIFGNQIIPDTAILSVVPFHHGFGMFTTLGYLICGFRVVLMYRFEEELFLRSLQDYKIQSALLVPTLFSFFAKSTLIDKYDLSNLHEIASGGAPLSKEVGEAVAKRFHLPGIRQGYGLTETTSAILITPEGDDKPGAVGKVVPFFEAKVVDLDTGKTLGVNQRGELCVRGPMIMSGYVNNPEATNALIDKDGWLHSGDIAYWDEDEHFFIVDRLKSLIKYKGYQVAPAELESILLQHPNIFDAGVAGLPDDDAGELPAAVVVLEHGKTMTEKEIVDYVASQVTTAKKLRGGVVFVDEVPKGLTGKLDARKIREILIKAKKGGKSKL
#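 FLuc 10nM, D-luciferin 10uM, ATP 10uM, Mg acetate 10mM, Tris acetate pH 7.5, Tween/BSA; cpd qHTS; enzyme added last; CCD luminescence.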
# A number is an active result; – = inactive; ? = inconclusive; · = not tested or not shown; ! = not confirmed by another sample. Unless noted, the call rests on the fitted dose curve; in most records, active means well fitted curve in the direction sought with a large enough effect; inconclusive means small, poorly fitted or top-dose-only effect, or another doubt; inactive means no such curve, though single readings can be large; an effect the other way counts as inactive or inconclusive.
SMILES,HEK293 tox,NPR1 antag,3T3 cytotox,FLuc inh
COCCNC(=O)c1ccc(CC2CCN(C(=O)CCc3ccc(OC)cc3)CC2)cc1,?,–,–,–
COc1ccc(NC(=O)[C@@H]2C[C@@H](c3ccc(F)cc3)N(Cc3ccccc3)C2)cc1,?,–,–,–
CC(C)(C)CN1CCOC[C@H]1c1ncc(-c2ccc(F)cc2)[nH]1,?,–,?,–
O=C(NC1CCCC1)C1c2ccccc2C(=O)N(C2CCCC2)C12CCCCC2 (stereo not drawn),–,–,–,–
Cc1ccccc1C(=O)N1CCC2(CC1)C(=O)N(c1cccc(F)c1)C2c1ccccc1 (stereo not drawn),25µM,·,35µM,·
CN1Cc2ccc(NCc3ccccc3)nc2C(C)(C(=O)NCc2cccs2)C1 (stereo not drawn),?,–,79.4µM,–
CN1CCN(c2ccc(-c3cc4c(ccn4C)c(C(=O)NCc4cnccn4)n3)cc2)CC1,45µM,–,?,?
CC(C)(C)CC(=O)N1CCN2C(=O)c3cc(-c4ccc(Cl)cc4)ccc3NC(=O)[C@H]2C1,39.8µM,–,?,–
COc1ccc(-c2[nH]nc3ncc(-c4ccccc4O)nc23)cc1F,?,–,?,–
O=C(c1ccccc1C(F)(F)F)N1CCOc2ccc(CN3CCOCC3)cc2C1,–,–,–,–
N#Cc1ccc2nc([C@H]3CCN(Cc4ccccc4)C3)[nH]c2c1,50µM,–,40µM,?
COc1ccc(CC(=O)N2CCC3(C2)C(=O)N(CCc2ccccc2)c2ccccc23)cc1 (stereo not drawn),39.8µM!,–,?,–
CC1=C[C@@H](CN)[C@H](C(C)C)C[C@H]1Cc1nc2ccccc2[nH]1,?,–,?,–
c1cnc2nc(-c3c[nH]c4ccccc34)[nH]c2c1,?,–,?,44.7µM
Cc1nn(-c2ccccc2)c2c1C(C(C)C)N(C1CCN(C(=O)c3ccc(Cl)nc3)C1)C2=O (stereo not drawn),?,·,–,·
COc1ccc(NC(=O)[C@@H]2C[C@H](c3ccc(F)cc3)N(Cc3csc(C)n3)C2)cc1,79.4µM,–,?,–
CCn1cc(CN2CCC3(CC2)CC(C(=O)N2CCOCC2)N(C)C3)c(C)n1 (stereo not drawn),–,·,–,·
COc1ccc(-c2cnc3[nH]cc(CC(=O)NCc4cccnc4)c3c2)cn1,?,–,79µM,?
O=C(Nc1ccccc1)NC1CCN(Cc2cccc(-c3ccc(F)c(F)c3)c2)CC1,20µM,·,16µM,·
COc1ccc(-c2cc(-c3c(C)noc3C)cc3c2C(=O)N(C)C3)cn1,79µM,?,?,–
O=C(Nc1ccc(Cl)cc1)N1CCN(Cc2ccccc2-c2cccnc2)CC1,?,·,35.5µM,·
O=C(c1ccncc1)N1CCC(c2noc(COc3ccc(F)cc3)n2)CC1,?,?,–,–
COC(=O)[C@@H]1Cc2c([nH]c3ccccc23)[C@H]2C[C@@H](NCCNC(C)=O)C[C@@H](c3ccc(-c4ccccc4)cc3)N21,39.8µM,–,?,–
CCCNC(=O)N1CCN2C(=O)c3cc(-c4ccccc4F)ccc3NC(=O)[C@@H]2C1,100µM,–,?,–
COc1ccc(C(=O)N(CC2CC2)CC2CN(C(=O)Nc3ccccc3)CCO2)cc1OC (stereo not drawn),28µM,–,?,–
SMILES,HEK293 tox,NPR1 antag,3T3 cytotox,FLuc inh
CCCn1cc(-c2ccncc2)cc1C(=O)NC(C)c1ccc(OC)cc1 (stereo not drawn),?,–,?,–
COCCn1ncc(N2CCCC(CC(=O)NCc3ccccc3C)C2)cc1=O (stereo not drawn),–,–,–,–
O=C(C1CCN(Cc2ccccc2-c2cccnc2)CC1)N1CCC(c2ccccc2)CC1,35.5µM,·,44.7µM,·
CNC(=O)c1cc(C)nc2onc(C3CCCN([S+](=O)([O-])CCC(F)(F)F)C3)c12 (stereo not drawn),–,·,–,·
O=C(NCCc1ccccc1)C1c2ccccc2C(=O)N(Cc2ccccc2)C12CCCC2 (stereo not drawn),39.8µM,–,31.6µM,–
COC(=O)C1=C(C)N=C2SC=C(CC(=O)N3CCCC3)N2C1c1ccccc1OC (stereo not drawn),–,–,–,–
CCc1ccccc1S(=O)(=O)N1CCC2(CC1)C(=O)N(CC)c1ccccc12,?,–,?,–
Cc1ccccc1-c1nccc2c(=O)cc(-c3ccncc3)oc12,100µM,–,?,–
COc1ccccc1-c1cccc(CN2CCC(N[S+](=O)([O-])c3cccc(C(F)(F)F)c3)CC2)c1,?,·,12.6µM,·
CCC(=O)N1CCN(c2nc3c(s2)CC(C(=O)Nc2ccc(F)cc2F)CC3)CC1 (stereo not drawn),10µM,?,?,–
CC(C)NC(=O)C1CCc2sc(C(=O)N3CCCCCC3)cc2C1 (stereo not drawn),–,–,–,–
CC1=C[C@@H](CNS(=O)(=O)c2ccc(C)cc2)[C@H](C(C)C)C[C@H]1CC(=O)N(C)Cc1cccnc1,45µM,–,11µM,–
CC1=C[C@@H](CNC(=O)C(C)C)[C@H](C(C)C)C[C@H]1Cc1nc2ncccc2[nH]1,–,–,?,–
O=C(NC1CC1)c1nc(-c2ccc(F)cc2)c2ccccn12,89µM!,–,?,–
COc1ccc(C(=O)N2CCCCC2CCn2cc(-c3ccccc3)nn2)cc1 (stereo not drawn),?,·,–,·
O=C([C@@H]1C[C@H](F)CN1S(=O)(=O)Cc1ccc(Cl)cc1)N1CCc2ccccc2C1,?,?,16µM,–
CNC(=O)c1cc(C2CC2)nc2onc(C3CCCN3C(=O)NC(C)C)c12 (stereo not drawn),–,·,–,·
FC(F)(F)Oc1ccc(CN2CCC3(CC2)CC(c2cccc(C(F)(F)F)c2)=NO3)cc1,?,–,–,–
CNC(=O)c1cc(C)nc2onc(C3CCN(C(=O)c4ccccc4)CC3)c12,–,·,–,·
CN(C)c1ccc(CN2CCC3(COc4ccccc4C(=O)N3)C2)cc1 (stereo not drawn),?,–,?,–
Cc1cc(F)cc(CN2CCc3nc(C(=O)NCc4ccncc4)oc3CC2)c1,?,?,?,–
NC(=O)c1cccc2[nH]c([C@H]3CCN(Cc4cccc(Cl)c4)C3)nc12,56µM,?,?,–
Oc1ccccc1-c1cc(-c2cccnc2)c2cncn2c1,100µM,–,?,–
O=C(NCCCc1ccccc1)C1CCN(C(=O)N2CC3CC(C2)[C@H]2CCCC(=O)N2C3)CC1 (stereo partly drawn),–,–,–,–
Fc1cccc(NC2CCCN(Cc3cccn3-c3nccs3)C2)c1 (stereo not drawn),44.7µM,–,?,–
